# “And” between values parts separate entries of the source, which are not always exact repeats. Identical values can stand only once. Records with an inconclusive call do not appear. Some compounds were tested as several samples or in several runs, with calls that do not always agree. The source made the active and inactive calls. The calls were made as follows: active = hit-call score of the fitted dose curve at least 0.9, where 1 is the maximum; inconclusive = response in the unintended direction; inactive = score below 0.9.
# Columns and labels:
# [1] = target: human CYP2C9, CYP2C9 (gene 1559) (UniProt P11712); experiment: NVS_ADME_hCYP2C9: NovaScreen (NVS) CYP450-related Enzyme Activity (ADME) Assay for human CYP2C9 (AID 2283108)
# Summary of the method: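 Fluorescence readout of CYP2C9 activity (SF9-expressed human enzyme) at 0.75 h. The primary screen used 10 uM in duplicate, with concentration-response follow-up for actives; acetonitrile was the negative control.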
# [2] = target: Cytochrome P450 2C19 (Homo sapiens) (UniProt P33261); experiment: NVS_ADME_hCYP2C19: NovaScreen (NVS) CYP450-related Enzyme Activity (ADME) Assay for human CYP2C19 (AID 2283113);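 as to AC50: potency for inhibition seen as loss of fluorescent signal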
# Summary of the method: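 Recombinant insect-cell-expressed enzyme, fluorescent substrate, 1 h after chemical addition, fluorescence intensity. Baseline = acetonitrile vehicle; activity scored as signal loss. Primary HTS single concentration 10 uM, duplicate; actives retested in concentration series.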
# [3] = target: Cytochrome P450 3A4 (Homo sapiens) (UniProt P08684); experiment: NVS_ADME_hCYP3A4: NovaScreen (NVS) CYP450-related Enzyme Activity (ADME) Assay for human CYP3A4 (AID 2283110)
# Summary of the method: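 Compounds screened in duplicate at 10 uM, with follow-up concentration-response for actives, against insect-cell-expressed recombinant enzyme. Activity read by fluorescence 0.33 h after dosing; loss of signal versus acetonitrile control indicates inhibition.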
# [4] = target: human CYP2D6, CYP2D6 (gene 1565) (UniProt P10635); experiment: NVS_ADME_hCYP2D6: NovaScreen (NVS) CYP450-related Enzyme Activity (ADME) Assay for human CYP2D6 (AID 2283107)
# Summary of the method: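 Fluorescence intensity read 1 h post-dosing; insect-cell-expressed recombinant protein with fluorogenic substrate, no cells. Activity is scored as signal loss relative to acetonitrile baseline, first at a single 10 uM concentration in duplicate, then as concentration series for confirmed actives.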
# [5] = target: human Caspase 5 (CASP5), CASP5 (gene 838) (UniProt P51878); experiment: NVS_ENZ_hCASP5: NovaScreen (NVS) Enzymatic Assay for human Caspase 5 (CASP5) (AID 2283137)
# Summary of the method: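 Fluorescent substrate readout of CASP5 activity (loss-of-signal), measured 2 h post-dose. Protein expressed in E. coli. Primary screen duplicate at 25 uM; actives meeting threshold (e.g., 30% inhibition) rerun singleton, max 50 uM.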
# [6] = target: human Beta-secretase (BACE), BACE1 (gene 23621) (UniProt P56817); experiment: NVS_ENZ_hBACE: NovaScreen (NVS) Enzymatic Assay for human Beta-secretase (BACE) (AID 2283140);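 also: hits are inhibitors that reduce fluorescent substrate signal versus DMSO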
# Summary of the method: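 SF9-expressed enzyme, cell-free; fluorescent substrate readout after 1 h. Screened at 25 uM single concentration, duplicate; hits retested in concentration series. Activity relative to DMSO baseline, loss-of-signal.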
# [7] = target: human Caspase 4 (CASP4), CASP4 (gene 837) (UniProt P49662); experiment: NVS_ENZ_hCASP4: NovaScreen (NVS) Enzymatic Assay for human Caspase 4 (CASP4) (AID 2283143)
# Summary of the method: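 Compounds were first tested in duplicate at 25 uM, and hits were titrated singly to a 50 uM maximum. Recombinant protease from E. coli was read by fluorescence 2 h post-dose, and activity loss was fitted against the DMSO baseline.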
# [8] = target: rat CYP2A2, Cyp2a2 (gene 24895) (UniProt P15149); experiment: NVS_ADME_rCYP2A2: NovaScreen (NVS) CYP450-related Enzyme Activity (ADME) Assay for rat CYP2A2 (AID 2283116)
# Summary of the method: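 Compounds first tested in duplicate at 10 uM, then in singleton concentration series up to 20 uM when over threshold. Activity of the recombinant enzyme read by fluorescence at 0.2 h, normalised to acetonitrile vehicle.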
# [9] = target: rat CYP2C11, Cyp2c11 (gene 29277) (UniProt P08683); experiment: NVS_ADME_rCYP2C11: NovaScreen (NVS) CYP450-related Enzyme Activity (ADME) Assay for rat CYP2C11 (AID 2283118)
# Summary of the method: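 Screened first at 10 uM in duplicate, hits followed by concentration-response. Recombinant rat enzyme activity monitored by fluorescence 0.33 h post-dosing, normalised to acetonitrile negative control.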
# [10] = tested on: rat CYP2C6, gene 293989; experiment: NVS_ADME_rCYP2C6: NovaScreen (NVS) CYP450-related Enzyme Activity (ADME) Assay for rat CYP2C6 (AID 2283120)
# Summary of the method: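 Compounds first tested in duplicate at 10 uM, hits (e.g. 30% inhibition) re-run in singleton dose series to a 20 uM top concentration. Enzyme activity of recombinant rat CYP2C6 measured via fluorescent substrate turnover after 1 h; acetonitrile baseline.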
# [11] = tested on: rat CYP3A1, gene 25642; experiment: NVS_ADME_rCYP3A1: NovaScreen (NVS) CYP450-related Enzyme Activity (ADME) Assay for rat CYP3A1 (AID 2283126)
# Summary of the method: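 Compounds went first at 10 uM duplicate, then to series with 20 uM maximum. Fluorescence from substrate turnover by the recombinant enzyme was measured 0.5 h post-dosing, inhibition scored against acetonitrile vehicle.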
# [12] = target: human Casein Kinase 1-delta (CK1D), CSNK1D (gene 1453) (UniProt P48730); experiment: NVS_ENZ_hCK1D: NovaScreen (NVS) Enzymatic Assay for human Casein Kinase 1-delta (CK1D) (AID 2283148)
# Summary of the method: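 Recombinant human CK1-delta, cell-free; fluorescent substrate with electrophoretic mobility-shift separation of product, read 1 h after dosing. Single 25 uM duplicate screen, then concentration-response up to 50 uM; loss of signal vs DMSO.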
# [13] = target: human Colony Stimulating Factor 1 Receptor (CSF1R), CSF1R (gene 1436) (UniProt P07333); experiment: NVS_ENZ_hCSF1R: NovaScreen (NVS) Enzymatic Assay for human Colony Stimulating Factor 1 Receptor (CSF1R) (AID 2283150)
# Summary of the method: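 Compounds screened in duplicate at 25 uM, then concentration-response (top 50 uM) for those passing threshold such as 30% inhibition; recombinant CSF1R activity measured 1 h post-dosing via fluorescent substrate/product mobility-shift separation, loss of signal versus DMSO.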
# [14] = target: Caspase-3 (Homo sapiens) (UniProt P42574); experiment: NVS_ENZ_hCASP3: NovaScreen (NVS) Enzymatic Assay for human Caspase 3 (CASP3) (AID 2283139)
# Summary of the method: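 Single-concentration screening at 25 uM in duplicate, with concentration-response follow-up to a 50 uM maximum for chemicals passing the threshold. Caspase-3 (human, E. coli-expressed) activity was read as substrate fluorescence after 1 h, with loss of signal relative to DMSO.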
# [15] = target: human AKT serine/threonine Kinase 1 (AKT1), AKT1 (gene 207) (UniProt P31749); experiment: NVS_ENZ_hAKT1: NovaScreen (NVS) Enzymatic Assay for human AKT serine/threonine Kinase 1 (AKT1) (AID 2283138)
# Summary of the method: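 Fluorescence and mobility-shift readout of kinase activity, taken 1 h post-dosing in a cell-free format with recombinant protein. Primary screen at 25 uM in duplicate; hits (e.g. 30% inhibition) retested in concentration series topping at 50 uM.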
# Chain of human Caspase 4 (CASP4), CASP4 (gene 837) (P49662 whole entry, looked up): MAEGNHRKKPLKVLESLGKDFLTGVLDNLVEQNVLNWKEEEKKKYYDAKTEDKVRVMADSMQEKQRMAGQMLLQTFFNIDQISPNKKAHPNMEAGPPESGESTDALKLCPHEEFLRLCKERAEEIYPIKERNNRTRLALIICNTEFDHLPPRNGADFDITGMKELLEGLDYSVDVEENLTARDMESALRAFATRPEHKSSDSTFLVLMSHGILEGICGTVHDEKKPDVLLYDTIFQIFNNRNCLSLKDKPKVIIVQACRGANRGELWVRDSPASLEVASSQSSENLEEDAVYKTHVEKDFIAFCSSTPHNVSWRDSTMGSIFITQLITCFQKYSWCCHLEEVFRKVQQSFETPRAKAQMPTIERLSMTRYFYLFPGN
# Chain of rat CYP2C11, Cyp2c11 (gene 29277) (P08683 whole entry, looked up): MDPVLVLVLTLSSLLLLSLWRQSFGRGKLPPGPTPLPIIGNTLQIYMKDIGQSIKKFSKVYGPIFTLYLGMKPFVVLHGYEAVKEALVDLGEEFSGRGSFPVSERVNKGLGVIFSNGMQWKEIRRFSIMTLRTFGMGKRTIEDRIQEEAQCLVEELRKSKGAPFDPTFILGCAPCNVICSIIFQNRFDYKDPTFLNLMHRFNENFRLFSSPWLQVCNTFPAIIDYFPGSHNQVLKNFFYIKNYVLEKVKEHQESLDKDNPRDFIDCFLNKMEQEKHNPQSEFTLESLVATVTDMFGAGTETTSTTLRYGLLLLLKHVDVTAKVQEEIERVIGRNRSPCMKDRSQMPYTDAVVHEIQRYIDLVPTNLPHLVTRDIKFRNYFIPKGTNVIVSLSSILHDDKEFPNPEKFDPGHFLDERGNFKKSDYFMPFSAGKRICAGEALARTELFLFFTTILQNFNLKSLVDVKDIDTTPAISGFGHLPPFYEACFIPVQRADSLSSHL
# Chain of human CYP2D6, CYP2D6 (gene 1565) (P10635 whole entry, looked up): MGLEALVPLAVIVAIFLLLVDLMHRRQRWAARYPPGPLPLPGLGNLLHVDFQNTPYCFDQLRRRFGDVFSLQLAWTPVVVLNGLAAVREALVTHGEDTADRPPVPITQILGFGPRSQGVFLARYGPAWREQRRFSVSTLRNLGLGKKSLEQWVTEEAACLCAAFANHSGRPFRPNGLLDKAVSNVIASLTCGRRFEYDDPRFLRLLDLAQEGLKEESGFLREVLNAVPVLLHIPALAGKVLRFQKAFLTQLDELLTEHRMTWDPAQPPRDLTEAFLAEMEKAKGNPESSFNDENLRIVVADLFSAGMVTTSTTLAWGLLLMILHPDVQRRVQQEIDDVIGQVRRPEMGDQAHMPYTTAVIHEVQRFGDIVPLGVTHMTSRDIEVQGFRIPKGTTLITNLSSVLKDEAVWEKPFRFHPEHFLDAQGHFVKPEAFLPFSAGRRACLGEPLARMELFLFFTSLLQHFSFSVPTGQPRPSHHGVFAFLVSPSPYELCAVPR
# Chain of rat CYP2A2, Cyp2a2 (gene 24895) (P15149 whole entry, looked up): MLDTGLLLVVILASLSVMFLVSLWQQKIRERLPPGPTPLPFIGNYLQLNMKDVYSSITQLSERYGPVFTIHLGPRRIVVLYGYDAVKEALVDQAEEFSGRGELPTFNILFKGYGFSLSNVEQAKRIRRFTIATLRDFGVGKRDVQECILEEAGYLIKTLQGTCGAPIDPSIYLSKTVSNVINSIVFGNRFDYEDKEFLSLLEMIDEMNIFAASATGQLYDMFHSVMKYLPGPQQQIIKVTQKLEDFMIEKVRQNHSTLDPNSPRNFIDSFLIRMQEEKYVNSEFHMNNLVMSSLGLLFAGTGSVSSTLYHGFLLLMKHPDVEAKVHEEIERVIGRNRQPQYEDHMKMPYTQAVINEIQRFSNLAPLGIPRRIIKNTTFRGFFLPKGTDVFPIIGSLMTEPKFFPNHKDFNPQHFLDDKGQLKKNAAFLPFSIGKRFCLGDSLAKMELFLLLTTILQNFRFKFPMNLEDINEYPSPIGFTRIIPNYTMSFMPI
# Chain of Cytochrome P450 3A4 (Homo sapiens) (P08684 whole entry, looked up): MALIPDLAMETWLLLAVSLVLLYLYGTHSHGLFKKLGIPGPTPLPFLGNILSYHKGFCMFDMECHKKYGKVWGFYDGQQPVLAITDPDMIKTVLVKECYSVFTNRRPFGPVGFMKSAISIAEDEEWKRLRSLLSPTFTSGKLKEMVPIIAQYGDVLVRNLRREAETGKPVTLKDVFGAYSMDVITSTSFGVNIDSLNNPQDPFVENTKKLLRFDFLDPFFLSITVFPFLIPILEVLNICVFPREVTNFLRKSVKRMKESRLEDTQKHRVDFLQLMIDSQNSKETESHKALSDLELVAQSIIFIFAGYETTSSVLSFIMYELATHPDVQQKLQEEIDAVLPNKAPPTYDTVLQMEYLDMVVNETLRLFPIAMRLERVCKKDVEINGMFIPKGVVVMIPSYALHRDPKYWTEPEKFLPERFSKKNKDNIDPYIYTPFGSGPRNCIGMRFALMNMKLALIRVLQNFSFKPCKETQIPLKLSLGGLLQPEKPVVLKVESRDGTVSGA
# Chain of human CYP2C9, CYP2C9 (gene 1559) (P11712 whole entry, looked up): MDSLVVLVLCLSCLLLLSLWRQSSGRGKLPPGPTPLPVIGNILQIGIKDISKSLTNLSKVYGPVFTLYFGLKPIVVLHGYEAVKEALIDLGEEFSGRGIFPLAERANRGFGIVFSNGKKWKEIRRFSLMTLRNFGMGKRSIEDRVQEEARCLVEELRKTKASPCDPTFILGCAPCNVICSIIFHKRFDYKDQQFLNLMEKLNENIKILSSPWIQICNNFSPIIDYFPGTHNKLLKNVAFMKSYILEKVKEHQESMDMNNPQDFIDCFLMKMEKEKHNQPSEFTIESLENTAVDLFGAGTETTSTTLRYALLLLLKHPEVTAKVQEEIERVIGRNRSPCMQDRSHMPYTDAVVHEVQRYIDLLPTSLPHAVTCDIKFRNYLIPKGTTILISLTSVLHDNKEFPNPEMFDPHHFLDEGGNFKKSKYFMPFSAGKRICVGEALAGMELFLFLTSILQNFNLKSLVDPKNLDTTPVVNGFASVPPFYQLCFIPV
# Chain of human Caspase 5 (CASP5), CASP5 (gene 838) (P51878 whole entry, looked up): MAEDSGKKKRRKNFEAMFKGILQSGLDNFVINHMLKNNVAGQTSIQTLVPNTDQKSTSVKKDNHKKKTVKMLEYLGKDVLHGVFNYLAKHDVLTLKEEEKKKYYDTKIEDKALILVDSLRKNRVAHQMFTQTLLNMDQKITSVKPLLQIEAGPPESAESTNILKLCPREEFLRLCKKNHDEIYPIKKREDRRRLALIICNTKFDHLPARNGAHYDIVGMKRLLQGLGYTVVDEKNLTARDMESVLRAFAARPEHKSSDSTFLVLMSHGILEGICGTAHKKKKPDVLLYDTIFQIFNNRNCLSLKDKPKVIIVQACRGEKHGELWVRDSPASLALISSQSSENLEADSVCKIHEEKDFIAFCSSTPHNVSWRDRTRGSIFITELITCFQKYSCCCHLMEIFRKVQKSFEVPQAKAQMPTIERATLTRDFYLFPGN
# Chain of human Casein Kinase 1-delta (CK1D), CSNK1D (gene 1453) (P48730 whole entry, looked up): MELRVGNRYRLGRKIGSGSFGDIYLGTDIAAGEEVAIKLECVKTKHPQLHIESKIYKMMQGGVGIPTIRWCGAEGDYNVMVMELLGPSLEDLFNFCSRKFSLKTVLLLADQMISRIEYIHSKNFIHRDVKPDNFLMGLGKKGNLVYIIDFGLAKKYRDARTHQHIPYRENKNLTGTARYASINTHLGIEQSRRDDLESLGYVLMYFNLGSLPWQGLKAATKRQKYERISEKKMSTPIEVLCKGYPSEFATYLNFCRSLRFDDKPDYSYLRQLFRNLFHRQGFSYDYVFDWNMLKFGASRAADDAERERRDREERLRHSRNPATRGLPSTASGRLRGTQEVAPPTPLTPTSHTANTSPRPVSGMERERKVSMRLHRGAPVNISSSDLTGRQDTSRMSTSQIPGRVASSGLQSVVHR
# Chain of human Beta-secretase (BACE), BACE1 (gene 23621) (P56817 whole entry, looked up): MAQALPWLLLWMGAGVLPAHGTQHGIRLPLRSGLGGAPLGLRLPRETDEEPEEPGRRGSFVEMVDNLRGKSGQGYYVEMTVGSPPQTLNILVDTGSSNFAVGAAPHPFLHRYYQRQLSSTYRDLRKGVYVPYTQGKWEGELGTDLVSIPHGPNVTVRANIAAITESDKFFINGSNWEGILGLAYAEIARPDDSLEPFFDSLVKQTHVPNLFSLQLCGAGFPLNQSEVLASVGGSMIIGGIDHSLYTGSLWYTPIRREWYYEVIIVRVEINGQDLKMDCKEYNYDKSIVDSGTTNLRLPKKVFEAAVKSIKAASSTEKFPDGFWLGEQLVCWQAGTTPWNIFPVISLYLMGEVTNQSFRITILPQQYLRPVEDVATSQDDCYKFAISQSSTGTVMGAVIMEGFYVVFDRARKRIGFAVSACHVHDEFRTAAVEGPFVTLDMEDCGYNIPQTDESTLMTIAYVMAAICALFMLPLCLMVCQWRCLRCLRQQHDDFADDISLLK
# Chain of Caspase-3 (Homo sapiens) (P42574 whole entry, looked up): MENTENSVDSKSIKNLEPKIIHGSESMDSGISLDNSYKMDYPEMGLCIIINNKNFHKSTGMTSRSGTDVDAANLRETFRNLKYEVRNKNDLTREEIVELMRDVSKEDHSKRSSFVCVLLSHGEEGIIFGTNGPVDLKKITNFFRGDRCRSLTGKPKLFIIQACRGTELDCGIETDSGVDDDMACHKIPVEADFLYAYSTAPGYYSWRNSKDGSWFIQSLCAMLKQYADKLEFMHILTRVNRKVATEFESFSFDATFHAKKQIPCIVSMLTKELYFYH
# Chain of human AKT serine/threonine Kinase 1 (AKT1), AKT1 (gene 207) (P31749 whole entry, looked up): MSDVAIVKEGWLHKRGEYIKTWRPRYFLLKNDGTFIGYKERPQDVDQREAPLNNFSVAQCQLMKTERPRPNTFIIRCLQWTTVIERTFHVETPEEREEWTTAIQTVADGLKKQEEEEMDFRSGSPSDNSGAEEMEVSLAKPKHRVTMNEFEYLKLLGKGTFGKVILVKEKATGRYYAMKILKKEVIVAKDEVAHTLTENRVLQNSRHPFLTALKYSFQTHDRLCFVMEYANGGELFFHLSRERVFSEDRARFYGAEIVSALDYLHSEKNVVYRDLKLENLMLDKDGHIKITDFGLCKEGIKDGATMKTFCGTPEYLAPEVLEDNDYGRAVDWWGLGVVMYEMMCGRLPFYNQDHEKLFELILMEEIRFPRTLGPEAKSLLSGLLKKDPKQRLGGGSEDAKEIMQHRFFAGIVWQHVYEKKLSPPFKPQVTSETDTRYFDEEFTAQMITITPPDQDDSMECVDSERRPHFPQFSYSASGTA
smiles,measurement,setting,value
O=C1OC(c2ccc(O)cc2)(c2ccc(O)cc2)c2ccccc21,AC50,[1],6.81 µM (active)
same,AC50,[2],0.586 µM (active)
CCCCC(CC)COP(=O)(OCC(CC)CCCC)OCC(CC)CCCC (centres undefined),outcome,[1],inactive
same,outcome,[2],inactive
CC1(C)C(=O)NC(=O)N1CO,outcome,[3],inactive
Cc1c(C)c2c(c(C)c1O)CCC(C)(COc1ccc(CC3SC(=O)NC3=O)cc1)O2 (centres undefined),outcome,[1],inactive
NC(=Nc1ccccc1)Nc1ccccc1,AC50,[4],0.984 µM (active)
CCc1cc(C2=C(C(=O)O)N(c3ccccc3C(F)(F)F)S(=O)(=O)c3ccccc32)cc2c1OCO2,outcome,[1],inactive
same,AC50,[3],4.98 µM (active)
same,AC50,[2],15.8 µM (active)
same,outcome,[5],inactive
same,AC50,[6],6.05 µM (active)
same,outcome,[7],inactive
CCN(CC)CCOc1ccc(C(=C(Cl)c2ccccc2)c2ccccc2)cc1,AC50,[4],2.38 µM (active)
same,AC50,[1],6.93 µM (active)
same,AC50,[2],2.68 µM (active) [middle of 4 runs]
same,AC50,[8],3.22 µM (active) and 5.8 µM (active)
same,outcome,[8],inactive
same,AC50,[9],6.05 µM (active) and 5 µM (active) and 325 nM (active)
same,AC50,[10],4.06 µM (active) and 3.54 µM (active) and 4.76 µM (active)
same,AC50,[11],6.26 µM (active)
same,AC50,[6],14.7 µM (active)
O=C(N[C@@H](c1ccccc1)[C@@H]1CCCCN1)c1cccc(C(F)(F)F)c1Cl,AC50,[4],1.06 µM (active)
same,AC50,[1],3.27 µM (active)
same,outcome,[3],inactive
same,outcome,[2],inactive
same,outcome,[12],inactive
same,outcome,[13],inactive
CC(=O)OC1CC(C)OC(C)O1 (centres undefined),outcome,[4],inactive
same,AC50,[1],4.37 µM (active)
same,AC50,[2],15.1 µM (active)
same,outcome,[14],inactive
COC(=O)[C@H]1[C@H]2C[C@@H]3c4[nH]c5cc(OC)ccc5c4CCN3C[C@H]2C[C@@H](OC(=O)c2cc(OC)c(OC)c(OC)c2)[C@@H]1OC,AC50,[2],7.91 µM (active)
O=C(NS(=O)(=O)/C=C/c1cccs1)c1ccc(F)cc1Br,AC50,[1],4.11 µM (active)
CCCCc1nc2cccnc2n1Cc1ccc(-c2ccccc2-c2nnn[nH]2)cc1,AC50,[1],2.96 µM (active)
CCC(C)N(C)C(=O)c1cc2ccccc2c(-c2ccccc2Cl)n1 (centres undefined),AC50,[1],4.2 µM (active)
Cc1ccc(-c2cc(C(F)(F)F)nn2-c2ccc(S(N)(=O)=O)cc2)cc1,AC50,[1],6 µM (active)
same,outcome,[7],inactive
S=c1[nH]c2ccccc2s1,AC50,[4],6.77 µM (active)
same,AC50,[1],7.33 µM (active)
same,AC50,[2],1.92 µM (active)
same,outcome,[15],inactive
same,outcome,[7],inactive
CC(C)OC(=O)C(C)(C)Oc1ccc(C(=O)c2ccc(Cl)cc2)cc1,outcome,[1],inactive
same,AC50,[2],4.67 µM (active)
CCCCCCCCCCCCCCCCO,AC50,[2],12.6 µM (active)
CN(C)C(=O)NC1(c2ccccc2)CCN(CCC[C@]2(c3ccc(Cl)c(Cl)c3)CCCN(C(=O)c3ccccc3)C2)CC1,AC50,[4],1.25 µM (active)
same,outcome,[12],inactive
same,outcome,[13],inactive
CCCCCCC(CCCCCCCCCCC(=O)OCC(COC(C)=O)OC(C)=O)OC(C)=O (centres undefined),AC50,[1],1.41 µM (active)
same,AC50,[5],13.7 µM (active)
CSc1ccc(Oc2ccc(S(N)(=O)=O)cc2CN(C)C)cc1C,AC50,[4],4.8 µM (active)
same,AC50,[1],4.84 µM (active)
same,AC50,[2],4.05 µM (active)
